The list is not random: actives were taken first. Their share in the collection is about 2.8%.
proKLK7 act: activates the human kallikrein-7 zymogen | purified proKLK7, EDANS-DABCYL substrate fluorescence; 100% is mature enzyme control, 0% vehicle | P49862 | 370,000 compounds, 0.9% hits | AID 652039 | activation, % at 7 µM;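 active = activation above the mean of all tested compounds plus 3 SD, computed per campaign excluding outliers beyond control limits, cut at about 13% in these data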
Target sequence (P49862 whole entry, looked up): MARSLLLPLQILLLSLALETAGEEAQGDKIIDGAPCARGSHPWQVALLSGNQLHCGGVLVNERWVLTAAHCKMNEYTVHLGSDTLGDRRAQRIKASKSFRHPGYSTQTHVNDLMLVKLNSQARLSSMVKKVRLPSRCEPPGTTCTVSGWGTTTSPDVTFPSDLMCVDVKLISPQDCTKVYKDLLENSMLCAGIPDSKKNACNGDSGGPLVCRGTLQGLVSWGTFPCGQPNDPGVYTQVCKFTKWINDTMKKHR
SMARCA2 act: activators of SMARCA2 function. MG213 cells, MMTV-luciferase reporter, dexamethasone, overnight. activation, % at 9.1 µM. 370,000 compounds, 1% hits; in the data active = activation above about 7.8%
MsrA inh: inhibitors of bovine MsrA; purified bovine MsrA, absorbance read-out; inhibition, % at 15.5 µM; 360,000 compounds, 0.75% hits; AID 651718; in the data active = inhibition above about 4.5%
MsrA act: bovine methionine sulfoxide reductase A activation | purified bovine MsrA, absorbance read-out | 360,000 compounds, 0.3% hits | activation, % at 10.6 µM; in the data active = activation above about 7.5%
SMARCA2 act conf: SMARCA2 activation, confirmation screen. shares compounds with SMARCA2 act. MG213 cells, MMTV-luciferase with dexamethasone, luminescence, overnight; MG213 cells expressing E1A, Rb sequestered; DMSO wells 0%, reference activator 100%. activation, % at 9.1 µM. 3,500 compounds, 30% hits;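 active = activation above its plate's cutoff, the mean activation of tested wells plus 3 SD, cut at about 7.9% in these data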
GAL4-VP16 Luc: activates GAL4-VP16 luciferase, flagging SMARCA2 activator hits; shares compounds with SMARCA2 act; HEK293 GAL4-VP16 pG5luc reporter, luciferase luminescence; scaled: DMSO wells 0%, SAHA wells 100%; activation, % at 9.1 µM; 3,500 compounds, 41% hits; AID 686939;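 active = activation above the solvent-only control well mean plus 3 SD, averaged across control plates, cut at about 5.2% in these data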
Hits are given with their value; 0 = inactive; - = no result shown.

SMILES	proKLK7 act	SMARCA2 act	MsrA inh	MsrA act	SMARCA2 act conf	GAL4-VP16 Luc
CCc1cc(=O)oc2c3c(cc(OCC(=O)Nc4cccnc4)c12)OC(C)(C)CC3	0	0	0	0	-	-
O=C1/C(=C/c2cccnc2)SC(=S)N1CCc1ccccc1	0	8.7	0	0	0	0
CCOc1ccc(OCc2cccc(C(=O)N3CCOCC3)c2)cc1	0	12	0	0	0	9.7
O=C(NNC(=S)Nc1ccccc1)c1cccnc1	0	8.8	0	0	0	5.4
CCC1Oc2ccccc2N(CC(=O)N2CC(C)CC(C)C2)C1=O (stereo not given)	0	0	0	0	-	-
COC(=O)C1CN(Cc2ccc(Cl)cc2)CCS(=O)(=O)N1Cc1cn(Cc2ccc(C)cc2)nn1 (stereo not given)	0	0	-	-	-	-
O=C(Nc1ccccc1Cl)c1ccc([N+](=O)[O-])o1	0	9.0	0	0	18	0
O=c1ccc2ccc(O[C@@H]3O[C@H](CO)[C@@H](O)[C@H](O)[C@H]3O)c(O)c2o1	0	0	0	0	-	-
O=C(NC(=S)Nc1ccc2c(c1)OCCO2)c1ccccc1	0	9.7	0	0	0	9.1
COC(=O)Cc1csc(Nc2ccccc2)n1	0	8.4	0	0	0	0
CC[n+]1ccc(/C=C2\Sc3ccccc3N2CCCS(=O)(=O)[O-])c2ccccc21	0	0	0	0	-	-
COc1ccccc1NS(=O)(=O)c1cc(NC(=O)/C=C/c2cccs2)ccc1N1CCOCC1	0	18	0	0	9.2	0
COc1ccc(C2C=C(C)Nc3ncnn32)cc1 (stereo not given)	0	0	0	0	-	-
O=C(Nc1ccc(F)cc1)C(c1ccncc1)N1CCN(CC(=O)N2CCCC2)CC1 (stereo not given)	0	0	0	-	-	-
CC(C)(C)/C(COc1ccccc1[N+](=O)[O-])=N/O	0	0	0	0	-	-
Cc1cc(N/C=C/C(=O)c2ccc(Br)cc2)no1	0	0	0	0	-	-
C/C(=N\NC(=O)c1ccc(NS(=O)(=O)c2cccs2)cc1)c1ccc(Cl)cc1	0	9.1	0	0	0	0
CC(c1c[nH]c2ccccc12)c1c[nH]c2ccc(Br)cc12 (stereo not given)	0	0	-	-	-	-
Cc1ccc(CN2CCN(c3ccccn3)CC2)s1	0	9.6	0	0	0	0
Cc1ccnc(NC(=O)CNC(=O)c2ccc(C)s2)c1	0	9.8	0	0	0	6.7
O=C(/C=C1\SC(=O)NC1=O)Nc1ccc(F)cc1	0	8.4	0	0	0	0
COc1cc(/C=C/C(=O)O)cc2c1OCCO2	0	8.0	0	0	0	0
OCC[C@@H]1C[C@H](O)[C@@H](O)[C@@]2(OCCc3cc(C(F)(F)F)ccc32)O1	0	0	0	-	-	-
CCCCNC(=O)C[C@H]1C[C@@]2(C(=O)OC)C(=C[C@H](C3CCCC3)O[C@@H]2C)N(Cc2ccccc2)C1=O	0	0	0	-	-	-
CCSc1ccc(-c2ccc(C)cc2)nn1	0	13	0	0	14	9.5
SMILES	proKLK7 act	SMARCA2 act	MsrA inh	MsrA act	SMARCA2 act conf	GAL4-VP16 Luc
Cc1nc(Nc2ccc(C(=O)O)cc2)sc1-c1ccccc1	0	9.1	0	0	9.2	5.4
O=C(Nc1nc2ccccc2[nH]1)C1CCC1	0	8.9	0	0	0	8.7
CC(/C=N/NC(=O)c1ccco1)=C\c1ccccc1	0	9.4	0	0	11	6.1
COC(=O)C(C)N1C(=O)S/C(=C\c2ccc(-c3ccc(C(=O)O)cc3C)o2)C1=O (stereo not given)	0	11	0	0	9.8	10
O=C(OC12CCCN(C1)/C(=C/c1ccncc1)C2)c1ccc(F)cc1 (stereo not given)	0	0	-	-	-	-
CC(C)CNC(=O)OCc1cn(Cc2ccc(F)c(F)c2)nn1	0	0	-	-	-	-
O=C(c1ccccc1)c1ccc2c(c1)OCCCO2	0	11	0	0	8.1	8.9
CCOc1ccc(OCc2cccc(C(=O)N/N=C/c3cccnc3)c2)cc1	0	8.5	0	0	13	21
C=C1CCC[C@]2(C)C[C@H]3OC(=O)C(CNC(C)CC)[C@H]3CC12 (stereo not given in full)	0	0	0	0	-	-
COc1ccc(CCNC(=O)c2coc(=O)c(Br)c2)cc1	0	29	0	-	12	11
Cc1ccc2cc(CCNC(=O)c3cccs3)c(=O)[nH]c2c1	0	8.1	0	0	0	8.3
O=C(CSc1nc2c(c(=O)[nH]1)CCCC2)N1CCOCC1	0	0	-	-	-	-
O=C(CC1(O)C(=O)Nc2cc(Cl)cc(Cl)c21)c1ccncc1 (stereo not given)	0	11	0	0	0	0
COc1cccc(-c2onc3ccc(C(C)=O)cc23)c1	0	8.4	0	0	0	0
Cn1c(SCCc2ccccc2)nnc1-c1ccco1	0	9.4	-	-	0	0
O=C(Nc1ccccn1)C(=O)N1CCCCC1	0	8.2	0	0	0	0
O=C(Nc1nc(-c2ccc(S(=O)(=O)N3CCOCC3)cc2)cs1)c1ccccc1	0	0	0	0	-	-
O=C(CNC(=O)c1ccc(Br)cc1)N/N=C/c1cccnc1	0	10	0	0	0	0
N=c1n(CC(=O)c2ccc(Br)s2)c2ccccc2n1Cc1ccccc1	0	8.2	0	0	23	0
COc1ccc(N2C(=O)CSC23C(=O)Nc2ccccc23)cc1 (stereo not given)	0	8.6	0	0	0	0
Nn1c(SCC(=O)Nc2cccc3ccccc23)nnc1-c1cc(-c2ccc(Cl)cc2)n[nH]1	0	0	-	-	-	-
O=C(Cc1ccc(-c2ccccc2)cc1)Nc1ccccn1	0	9.9	0	0	16	0
COC(=O)Cc1c(C)c2ccc(OCC(C)=O)c(C)c2oc1=O	0	0	0	0	-	-
Cc1ccc(-c2noc(CSc3ccccc3)n2)cc1	0	9.3	0	0	0	8.2
COc1cc2ccccc2cc1C(=O)NC1CCC(C)CC1 (stereo not given)	0	12	0	0	0	7.6
SMILES	proKLK7 act	SMARCA2 act	MsrA inh	MsrA act	SMARCA2 act conf	GAL4-VP16 Luc
COC(=O)c1ccc(NC(=O)C2CC3CCC2C3)cc1 (stereo not given)	0	0	0	0	-	-
CC1CCN(S(=O)(=O)c2ccc3nc(-c4ccccn4)cc(C(=O)NCCN(C)Cc4ccccc4)c3c2)CC1	0	8.3	0	0	27	0
COCCNC(=O)CSc1nc(-c2ccc(OC)c(OC)c2)cc(C(F)(F)F)n1	0	0	0	0	-	-
CN(C)CCNc1ncnc2c1cnn2-c1ccc(Cl)cc1	0	13	0	0	11	12
CCCCN(C(=O)C(C)Oc1ccc(Cl)cc1)c1c(N)n(CCCC)c(=O)[nH]c1=O (stereo not given)	0	8.2	0	0	0	0
COc1cccc2[nH]c3c(N4CCCC(C)C4)ncnc3c12 (stereo not given)	0	0	0	0	-	-
O=C(Nc1nc2ncccn2c1-c1ccc(F)cc1)C1CC1	0	8.7	-	-	0	0
O=C(NCc1ccccc1)c1cc(C2COCCN2C(=O)c2ccc(Cl)cc2)on1 (stereo not given)	0	0	0	0	-	-
CC(=O)Nc1nc2ncccn2c1-c1ccccc1	0	0	-	-	-	-
CCOC(=O)C1(C)CCCCCN1C(=O)c1csnn1 (stereo not given)	0	0	0	0	-	-
COc1cc(C(=O)c2ccccc2C(=O)O)c(OC)c2c1CCCC2	0	0	0	0	-	-
